Results published in the supplement of paper PMC6853941.
Counter-ions that a name gives are not always drawn. A number with no mark means an inactive call.

System: MCF10A
Test: perturbation Mahalanobis distance of morphological profile vs DMSO controls (Mahalanobis distance (SD units)); higher = stronger morphological change, active = 7 or more
Settings: 72 h
Method: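 MCF10A cells were seeded onto drugs dispensed acoustically into 384-well plates, using one dose per drug chosen from its human peak plasma concentration, and incubated for 72 h at 37 °C. Cells were stained for DNA, tubulin and mitochondria and imaged; 78 CellProfiler features were extracted, plate-normalised and compared with DMSO wells.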

[1] = screen batch: Batch1_Mahalanobis_Distance
[2] = screen batch: Batch2_Mahalanobis_Distance

Compound	perturbation Mahalanobis distance [1]	perturbation Mahalanobis distance [2]
Nc1ccc(C(=O)O)c(O)c1 [4-Aminosalicylic Acid] (130.6 µM)	12.9 (active)	13.9 (active)
CC/C(=C(\c1ccc(O)cc1)c1ccc(OCCNC)cc1)c1ccccc1 [Endoxifen] (6.75 µM)	2.6	7.34 (active)
Nc1cc(N2CCCCC2)nc(N)[n+]1OS(=O)(=O)[O-] [Minoxidil Sulfate] (4.3 µM)	3.4	3.55
Cc1ccccc1C(=O)Nc1ccc(C(=O)N2CCC[C@@H](O)c3cc(Cl)ccc32)c(C)c1 [Tolvaptan] (11.1 µM)	2.12	6.06
CCn1cc(C(=O)O)c(=O)c2cc(F)c(N3CCNCC3)nc21 [Enoxacin] (62.4 µM)	7.28 (active)	4.85
Cc1[nH]c(=O)c(C#N)cc1-c1ccncc1 [Milrinone] (5.9 µM)	2.49	3.46
CCc1c2c(nc3ccc(O)cc13)-c1cc3c(c(=O)n1C2)COC(=O)[C@]3(O)CC [7-Ethyl-10-Hydroxy-Camptothecin] (16.78 µM)	2.85	2.55
CC(=O)O.C[C@H](N)C(=O)O.NCCCC[C@H](N)C(=O)O.N[C@@H](CCC(=O)O)C(=O)O.N[C@@H](Cc1ccc(O)cc1)C(=O)O [Glatiramer Acetate] (50 µM)	2.19	2.3
CCCCN1C[C@H](O)[C@@H](O)[C@H](O)[C@H]1CO [Miglustat] (92.6 µM)	2.56	3.14
